# Experimental data: PubChem BioAssay (NCI)
# The panel holds about 83,000 compounds, 20% with a hit somewhere; the sample as a whole holds those more often.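 Note: values are percent growth. 100 is the growth of untreated cells, values between 100 and 0 indicate rising inhibition; between -100 and 0 indicates cell death.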 A number with no mark means an inactive call. Active and inactive are the calls of the source. The calls were made as follows: active = growth percent below 10; inactive = the rest.
# Columns and labels:
# Experiment in all cases: NCI-60 one-dose screen, 48 h (100 = growth as untreated, 0 = no growth, -100 = all killed)
# [1] = test system: RPMI-8226 leukemia; details: 10 µM unless noted
# [2] = test system: OVCAR-8 ovarian; details: 10 µM unless noted
# [3] = test system: OVCAR-5 ovarian; details: 10 µM unless noted
# [4] = test system: OVCAR-4 ovarian; details: 10 µM unless noted
# [5] = test system: SK-OV-3 ovarian; details: 10 µM unless noted
# [6] = test system: OVCAR-3 ovarian; details: 10 µM unless noted
# [7] = test system: HS 578T breast; details: 10 µM unless noted
# [8] = test system: NCI/ADR-RES ovarian; details: 10 µM unless noted
# [9] = test system: T-47D breast; details: 10 µM unless noted
# [10] = test system: BT-549 breast; details: 10 µM unless noted
# [11] = test system: MDA-MB-435 melanoma; details: 10 µM unless noted
# [12] = test system: SW-620 colon; details: 10 µM unless noted
# [13] = test system: MCF7 breast; details: 10 µM
# [14] = test system: HCT-116 colon; details: 10 µM unless noted
# [15] = test system: HCC-2998 colon; details: 10 µM unless noted
# [16] = test system: KM12 colon; details: 10 µM unless noted
# [17] = test system: IGROV1 ovarian; details: 10 µM unless noted
Compound,growth [1],growth [2],growth [3],growth [4],growth [5],growth [6],growth [7],growth [8],growth [9],growth [10],growth [11],growth [12],growth [13],growth [14],growth [15],growth [16],growth [17]
O=C1/C=C/[C@@H](O)[C@@H]2C[C@@H](O)C[C@H]2/C=C/CCCCO1,-39.2% (active),12.5%,36.6%,20.9%,13%,-31.3% (active),23.3%,9.26% (active),-11.1% (active),45.3%,23.5%,-33.7% (active),-48% (active),0.136% (active),6.82% (active),-51.1% (active),
N#Cc1c(N)nc2c(c1N)C(c1ccc(F)cc1)c1ccc(N)cc1O2 (stereo not drawn),103%,97.5%,99.1%,96.7%,119%,118%,95.6%,107%,92.3%,93.8%,107%,108%,98.9%,101%,112%,91.2%,
O=c1oc2ccc(I)cc2c(=O)n1-c1ccc(Cl)cc1F,-24.8% (active),8.33% (active),21.5%,15.8%,-1.52% (active),8.51% (active),5.48% (active),8.36% (active),,,1.42% (active),11.7%,2.84% (active),7.44% (active),16.9%,1.77% (active),18.7%
CC(=O)c1ccc(NC(=O)Nc2ccc(S(=O)(=O)Nc3ccc(Cl)nn3)cc2)cc1,108%,98.7%,95.3%,110%,,108%,98.4%,103%,101%,107%,107%,104%,99.1%,105%,107%,103%,99.5%
COC(=O)/C(=C\c1c(-c2ccccc2)[nH]c2ccccc12)S(C)(=O)=O,-14.8% (active),36.7%,83.5%,63.9%,39.8%,-46% (active),-9.62% (active),-13% (active),27%,45.7%,4.05% (active),20.4%,15.6%,17.4%,44.7%,4.53% (active),
CC(=O)O[C@@H]1/C=C/C(=O)N[C@@H](C)CCC/C=C/[C@@H]2CCC[C@H]21,87.5%,99.4%,87.8%,109%,103%,106%,133%,101%,98.6%,117%,106%,112%,98.8%,104%,98.5%,108%,
CCCCc1c(CCC)c(=N)c2ccccc2n1C,29.9%,65.5%,99.6%,73.4%,99.1%,90.9%,122%,85.4%,85.9%,88.1%,64.9%,59%,50.2%,64.1%,107%,77.2%,
COC(=O)/C(=C\c1c(C)[nH]c2ccccc12)S(=O)(=O)c1ccccc1,-45.8% (active),4.29% (active),33.6%,53%,22.6%,-19.8% (active),-29.7% (active),4.6% (active),17.8%,29.8%,13.9%,30.4%,6.71% (active),29.5%,5.21% (active),-13.2% (active),
Clc1ccc(COc2ccc(Nc3ncnc4onc(-c5ccccc5)c34)cc2)cc1,74.8%,92.2%,92.8%,7.69% (active),,92.8%,82.1%,77%,77%,89.1%,73.1%,68.1%,75.9%,72.1%,106%,88.9%,83.4%
